From PubChem BioAssay AID1878 (Sanford-Burnham Center for Chemical Genomics, 2009) come the findings set out here.

The whole screen tested about 1,000 compounds, of which about 200 (20%) were called active. Not all results are given here. Results with a measured potency or affinity are listed apart. Unmarked numbers belong to inactive results. No stated cut-off is given here; in the data, active means inhibition above about 55%; inactive means the rest.

The assay deals with Dual specificity protein phosphatase 3 (Homo sapiens) (UniProt P51452). As to the kind of experiment: VHR1 phosphatase inhibitors, biochemical (AID 1878). The settings on record: recombinant VHR phosphatase, fluorogenic substrate; at 13.3 µM; active compounds read high.
Dual specificity protein phosphatase 3 (Homo sapiens), sequence (P51452 whole entry, looked up): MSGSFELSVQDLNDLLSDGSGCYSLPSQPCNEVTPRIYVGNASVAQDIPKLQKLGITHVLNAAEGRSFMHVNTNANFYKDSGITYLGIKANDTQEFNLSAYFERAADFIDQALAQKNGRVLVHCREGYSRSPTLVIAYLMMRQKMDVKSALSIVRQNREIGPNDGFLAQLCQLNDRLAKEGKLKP
In general, inhibition refers to the drop in the measured response relative to a control, in per cent. With `CC1CC(C)CN(CCCNC(=O)Cn2cccc2C(=O)c2ccccc2)C1` (stereo unspecified), the inhibition is -12.8%.
In the case of `Cc1ccc(CNS(=O)(=O)c2c(C)[nH]c(=O)[nH]c2=O)cc1`, the inhibition is -4.8%.
As for `COc1cc(-c2c(NC(=O)c3ccco3)oc3ccccc3c2=O)cc(OC)c1OC`, the figure is -9.9%.
For the molecule `Cn1c(SCC(=O)c2ccc3c(c2)Cc2ccccc2-3)nnc1-c1ccccc1`, the inhibition is 83.7% (active).
As for `Cc1cccc(NC(=O)CN2C(=O)S/C(=C\c3cccn3-c3cccc(C(=O)O)c3)C2=O)c1`, the inhibition is 75.6% (active).
In the case of `CCC1CCCCN1CCCNC(=O)C1CC(=O)N(CCc2ccccc2)C1` (stereo unspecified), the inhibition is 20.9%.
As for `Cc1cc(NC(=O)C2CCCCC2)ncc1NC(=O)c1ccccn1`, the inhibition was 9%.
Regarding `CCC(=O)N1CCN(c2ccc(NC(=O)c3ccc(N4CCOCC4)c([N+](=O)[O-])c3)cc2)CC1`, the inhibition is -6.9%.
In the case of `O=C(Nc1cccc(O)c1)C1CC(c2cccc(Br)c2)=NO1` (stereo unspecified), the inhibition was 6.5%.
Regarding `Cc1ccc(NC(=O)CN2C(=O)S/C(=C\c3ccc(-c4cccc(C(=O)O)c4C)o3)C2=O)cc1C`, the inhibition was 84.7% (active).
In the case of `COc1ccc(N=C2C(=O)Nc3ccc(C)c(Br)c32)cc1`, the inhibition was 7.8%.
Turning to `COc1ccc(C2NC(=O)CCC2[N+](=O)[O-])cc1OC` (stereo unspecified), the inhibition was -5.6%.
`O=C(O)CCN1C(=O)/C(=C/c2cn(-c3ccccc3)nc2-c2cccs2)SC1=S`: the inhibition was 98% (active).
For the molecule `CCC(=O)N1CCc2cc(S(=O)(=O)NCCc3ccc(S(N)(=O)=O)cc3)ccc21`, the inhibition is 0.3%.
With `N#Cc1ccc(OS(=O)(=O)c2ccc(-c3ccon3)s2)cc1` the figure was 1.6%; with `CCc1cc(=O)oc2c(C)c(OCC(=O)NCCCN3CCOCC3)ccc12`, 3.5%; with `CN(CCO)c1nc(N)c2c(N)nc3c(c2c1C#N)CC(=O)N3C1CCCC1`, 2.2%.
Consider `CC(C)c1ccc(NC(=O)N2CCN(S(=O)(=O)c3ccccc3)CC2)cc1`, for which the inhibition is 0%.
As to `Cc1ccc2oc(Nc3nc(-c4ccccc4)cc(=O)[nH]3)nc2c1`, the inhibition was 61.1% (active).
In the case of `Cc1ccc(S(=O)(=O)NC(CC(=O)NC2CCCC2)c2ccco2)cc1` (stereo unspecified), the inhibition was 23.6%.
As for `COc1cc(/C=C(\C#N)C(=O)Nc2ccc(C(=O)O)cc2)ccc1OC(=O)c1cccc(F)c1`, the inhibition was 67.8% (active).
With `COc1ccc(C(=O)N2CCCCCCC2)cc1OC1CCN(C(C)C)CC1` the figure was -3.1%; with `O=C(O)CN1C(=O)/C(=C2\C(=O)N(Cc3ccccc3Cl)c3ccccc32)SC1=S`, 96.7% (active).
On to `O=[N+]([O-])CC(c1ccc(F)cc1)c1c[nH]c2ccccc12` (stereo unspecified), for which the inhibition was -0.1%.
In the case of `CCOc1ccccc1C(=O)NC1CC2CCCC(C1)N2Cc1ccc(C)cc1` (stereo unspecified), the inhibition was 9.8%.
As for `COc1cc(/C=N/NC(=O)c2ccc3c(c2)OCO3)ccc1O`, the figure is -2%; as for `CN(C)C(=O)/C(=C/c1ccc(-c2cccc([N+](=O)[O-])c2)o1)NC(=O)c1ccccc1`, 1.2%.
With `COCCCN(CC(=O)Nc1ccc(N2CCOCC2)cc1)S(=O)(=O)c1ccc(Cl)cc1` the figure was -3.7%; with `Cc1ccc(NC(=O)NN2CCN(C)CC2)cc1C`, -0.5%; with `NC(=S)N=Nc1ccc(NN=C(N)N)cc1`, 40.2%.
For `COc1ccc(OC)c(N/C(N)=N/c2nc(C)cc(C)n2)c1`, the inhibition is -19.2%.
With `CC1CCCN(CCCNC(=O)c2ccc3c(c2)N(Cc2ccccc2F)C(=O)c2ccccc2S3(=O)=O)C1` (stereo unspecified), the inhibition was -12.5%.
Regarding `CCCCn1c(N)c(N(CCOC)C(=O)c2cc(S(=O)(=O)N3CCCCC3)ccc2Cl)c(=O)[nH]c1=O`, the inhibition was -7.9%.
For `NC(=O)NC(=O)C(Nc1ccc(N2CCCCC2)cc1)c1ccccc1` (stereo unspecified), the inhibition was 3.2%.
On to `CC(=O)c1ccc(NC(=O)CSc2nc(C)cc(C)c2C(N)=O)cc1`, for which the inhibition was -9.9%.
As for `COc1ccc(-c2cc3nc4ccccc4n3c(N)c2C#N)cc1`, the figure is 95.4% (active); as for `O=C(NCc1ccc(F)cc1)C(=O)c1cn(CC(=O)N2CCCC2)c2ccccc12`, -3%; as for `CCOc1ccccc1NC(=O)Nc1cc(C(=O)O)ccc1C`, -10.9%.
With `CCOc1cccc(CN2CCCC(N3CCc4ccccc4C3)C2)c1O` (stereo unspecified) the figure was -11%.
For `CC(=O)NC(Cc1ccc(F)cc1)C(=O)NC1CCN(S(=O)(=O)c2ccccc2)CC1` (stereo unspecified), the inhibition was 41%.
Take `CC1CC(C)CN(CCCNC(=O)CCC(=O)N2CC(C)Oc3ccccc32)C1` (stereo unspecified): the inhibition was -2.6%.
Take `O=C1CCCN1CCCNC(=S)Nc1ccc(F)c(Cl)c1`: the inhibition was 58.6% (active).
Regarding `Cc1ccc(NC(=O)COc2cccc(-n3cnnn3)c2)cc1[N+](=O)[O-]`, the inhibition is -11.9%.
Turning to `O=C(CSc1n[nH]c(-c2ccccc2O)n1)NC1CCCCC1`, the inhibition was 2.6%.
Take `O=C(Nc1ccccc1C(=O)O)c1ccc2c(c1)C(=O)N(c1cccc([N+](=O)[O-])c1)C2=O`: the inhibition was 2.4%.
As for `CCCN1C2CCCC1CC(NC(=O)NC13CC4CC(CC(C4)C1)C3)C2` (stereo unspecified), the figure is 25.2%; as for `CCOc1ccc(CNC(=O)C(=O)c2cn(CC(=O)N3CCOCC3)c3ccccc23)cc1OC`, -5.3%; as for `CCC(C)(C)NC(=O)CN(C(=O)CCC(=O)Nc1nccs1)c1ccc2c(c1)OCCO2`, 1.8%.
Take `Cc1ccc(S(=O)(=O)NC2CCCCCC2)cc1C(N)=O`: the inhibition is -4.2%.
As for `S=c1nc(NCc2cccc(Cl)c2)c2ccccc2[nH]1`, the inhibition was 6.3%.
With `NC(=O)C(c1ccc(F)cc1)c1ccc(C(=O)c2ccccc2)cc1` (stereo unspecified), the inhibition is 18.3%.
Consider `CCOc1ccc2nc(N3CCCC(C(=O)NCCCN4C(C)CCCC4C)C3)sc2c1` (stereo unspecified), for which the inhibition is -12.1%.
On to `Cc1nc2sccn2c(=O)c1S(=O)(=O)Nc1ccc(N2CCN(S(C)(=O)=O)CC2)cc1`, for which the inhibition was -12.5%.
Take `COc1ccc(CC(=O)Nc2cccc3c2CCCC3)cc1`: the inhibition is -12.1%.
Turning to `COc1ccc(NC(=S)NCCCN2CCCC2=O)c(OC)c1`, the inhibition is 47.4%.
As for `COCCn1c(SCC(=O)N2CCCC(C)C2)nnc1-c1ccco1` (stereo unspecified), the inhibition is -3.4%.
